From ChEMBL document CHEMBL1157539, “Thousands of chemical starting points for antimalarial lead identification” (Nature, 2010)

Tests used:
Type in all cases: functional
Plasmodium falciparum [1] = experiment: GSK_TCMDC: Inhibition of Plasmodium falciparum 3D7 in whole red blood cells, using parasite LDH activity as an index of growth. Test compounds present at 2uM
Plasmodium falciparum [2] = experiment: GSK_TCMDC: Inhibition of Plasmodium falciparum Dd2 in whole red blood cells, using parasite LDH activity as an index of growth. Test compounds present at 2uM
HepG2 = experiment: GSK_TCMDC: Percent inhibition of human HepG2 cell line. Test compounds present at 10uM.

| Compound | Inhibition (Plasmodium falciparum [1]) [%] | Inhibition (Plasmodium falciparum [2]) [%] | Inhibition (HepG2) [%] |
| --- | --- | --- | --- |
| COc1ccc2[nH]cc(C3=CCN(CC4CC4C(=O)c4ccccc4)CC3)c2n1 (configuration not stated) | 95 | 93 | 22 |
| Cc1cc2ccc(CNCCc3ccccc3Br)cc2nc1N.Cl | 100 | 48 | 0 |
| C/C=C1/CN2CC[C@H]1C[C@H]2[C@H](O)c1ccnc2ccc(OC)cc12 | 99 | 45 | 0 |
| COc1ccc2nc(-c3ccc(F)cc3)cc([C@@H](O)[C@@H]3C[C@@H]4CCN3CC4C=NO)c2c1 (some centres not stated) | 100 | 94 | 14 |
| COc1cc(NC(=O)c2nn(CCCN3CCC4(CC3)C(=O)NCN4c3ccccc3)cc2-c2ccc(Cl)c(Cl)c2)cc(OC)c1OC | 97 | 75 | 0 |
| CCOC(=O)c1c(C)n(C2CCCCCC2)c2cc(Br)c(O)cc12 | 87 | 45 | 0 |
| CCCCCc1cc(O)c2c(c1)OC(C)(C)CC2C1=CCN(Cc2cccnc2)CC1.Cl.O (configuration not stated) | 97 | 97 | 15 |
| Cl.OC(CNC1CCCCCC1)c1ccc(Cl)c(Cl)c1 (configuration not stated) | 99 | 98 | 0 |
| CC(Cc1ccc(OC2CCCCC2)cc1)NCC(O)c1cccc(Cl)c1.Cl (configuration not stated) | 99 | 99 | 66 |
| CC[C@H]1CN2CC[C@H]1C[C@H]2[C@H](O)c1cc(/C=C/c2ccccc2)nc2ccc(OC)cc12 | 99 | 99 | 16 |
| CS(=O)(=O)Nc1ccc2[nH]cc(C3CC4CCC(C3)N4CC3CCC(NC(=O)/C=C/c4ccc(Cl)c(Cl)c4)CC3)c2c1 (configuration not stated) | 100 | 50 | 3 |
| Br.COc1ccc(CC(C)NCC(O)c2cccc(C(F)(F)F)c2)cc1F (configuration not stated) | 91 | 65 | 0 |
| Cc1ccc(CC(C)(C)NCC(O)c2cccc(C(F)(F)F)c2)cc1.O=C(O)/C=C/C(=O)O (configuration not stated) | 97 | 92 | 19 |
| CC[C@H]1C[N+]2([O-])CC[C@@H]1C[C@H]2[C@H](O)c1cc(-c2ccccc2)nc2ccc(OC)cc12 | 99 | 97 | 0 |
| CC[C@H]1CN2CC[C@H]1C[C@H]2[C@H](O)c1cc(-c2ccc(SC)cc2)nc2ccc(OC)cc12.Cl | 98 | 99 | 9 |
| CN1CC=C(c2c[nH]c3ccc(-c4ccccc4)cc23)CC1 | 93 | 60 | 14 |
| O=C(CSc1ccc(Cl)cc1)NC1CCC(CN2CCC(c3c[nH]c4ccccc34)CC2)CC1 (configuration not stated) | 95 | 21 | 41 |
| Cc1cc(N(C)C2CCN(C)CC2)nc(Nc2ccc(Cl)cc2)n1 | 98 | 90 | 15 |
| COC(=O)c1ccc(CC(C)NCC(O)c2cccc(Oc3cccc(C(F)(F)F)c3)c2)cc1.Cl (configuration not stated) | 91 | 73 | 19 |
| O=C(/C=C/c1ccc(Cl)c(Cl)c1)NCCC1CCC(N2CCC(c3c[nH]c4ccc(O)cc34)CC2)CC1 (configuration not stated) | 100 | 3 | 19 |
| COc1ccc(O)c(CN2CCN(c3cc(C)ccc3C)CC2)c1 | 90 | 86 | 7 |
| CC(=O)Nc1ccc(CN2CCC(N(C)c3ccc(NC(=O)c4cccc(C)c4)cc3)CC2)cc1.O=C(O)C(F)(F)F | 91 | 50 | 0 |
| CCOc1ccc2nccc([C@@H](O)[C@@H]3C[C@@H]4CCN3C[C@@H]4CC)c2c1.Cl [ETHYLHYDROCUPREINE HYDROCHLORIDE] | 98 | 99 | 24 |
| C[C@@H]1C[C@@H]([C@H](O)CC2CC(=O)NC(=O)C2)C(=O)[C@@H](C)C1 [CYCLOHEXIMIDE] | 96 | 87 | 46 |
